About 1,400 (4.5%) of roughly 31,000 sequences were called active. The sample as a whole holds a higher share of actives than the screen did. A number with no mark means an inactive call.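 The calls were made as follows: active = median seed-adjusted z-score above 1 or below -1; inactive = the rest.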
Test: Novel Modifiers of Survival Motor Neuron (SMN) Protein: Gene Identification via Genome-wide siRNA Screen;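 also: luminescence tracks full-length SMN protein made from the SMN2 reporter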
Details: HEK293T SMN2-luciferase reporter, siRNA knockdown, 72 h; actives lie on both sides
Summary of the method: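 Luciferase signal, proportional to full-length SMN made from an SMN2 cDNA reporter in stable HEK293T cells, was read 72 h after siRNA reverse transfection. Values were expressed as MAD scores after non-targeting-control normalization and log10 conversion; seed analysis flagged off-targets.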

In order of rising median seed-adjusted z-score:
1. CAAUCCUCAUGCUAAACCATT against SGK1  -0.659
2. GCUACAACGGAAACAAUCATT against MSTN  -0.639
3. GCAUGUUAAUGGGUUUAAUTT against GNAS  -0.531
4. GGAAUUUUUCGGGUGGUUATT against ELF5  -0.45
5. UGAAGUUGCUGGACGCGUATT against DAD1  -0.45
6. GCAAGAUCCGAGAAGAAUATT against TUBB  -0.307
7. CAGUUGUACUGGACGGCUATT against PALLD  -0.307
8. GCGAGUAGAUAAUAUCGAATT against MAP3K5  -0.285
9. GAGCUGAAGUCCUUAGAUATT against EIF2B3  -0.271
10. GCAGGUCAGUUAUCAGACUTT against SLC17A1  -0.271
11. ACAAUACCCUCAGACUGAATT against NMUR1  -0.265
12. GAGCCUCCUCAAAUCCAAATT against SERPING1  -0.244
13. GAACAUAUGUGAUGACCGUTT against CDH2  -0.235
14. GCACUCUUCUCAUUCACGATT against ATP1B3  -0.225
15. GCAUGAUCGGGAGGGUUUATT against PPID  -0.206
16. CAGAGAACCUUCAAGUUAATT against ZNF239  -0.191
17. CGAACUCCGCUUUUUCUUATT against FZD7  -0.159
18. UGAUGACACCAACCACGAATT against CNP  -0.116
19. GGAGUUCGAUGAGACAACATT against FABP3  -0.0786
20. CGACUAUGCUUUAGAUUAUTT against MAS1  -0.0551
21. GCCGCUUUCGGAAUAAGAUTT against DGKZ  0
22. CGUGGGAUAUGUUGACGGATT against BTNL3  0
23. CCUUCACUAUUGCCCGCAATT against ABCD1  0
24. GGUUAUGAACUUUGGAUAATT against GPR103  0
25. GGAAGUUCAUUACCAGAAUTT against PLCZ1  0
26. GCUUGGAGGAUUUCAUGGATT against POFUT1  0
27. ACUCAACUCUGAUACUCCATT against DMRTC2  0
28. GGUUCUGAAAUGUUCGUCATT against ZDHHC22  0.00446
29. CGGAGAACAUUGUUGUUCUTT against TMTC2  0.0277
30. GGAGUUCGUUCAGAGACCATT against MOCS2  0.0327
31. GAUCGAUAUCUUUACAAGATT against SLK  0.0479
32. CCUUACGAAUCAUAAGAUATT against ZNF708  0.0562
33. GAGUGGACUGGGCAAAUCATT against 3-Sep  0.0683
34. GCACCUUGCAGGAUUGGAATT against PEAR1  0.071
35. CCAGGCCCAUUCUACAAUATT against PEAR1  0.071
36. ACGCAACCCUCAACAGCUCTT against UTS2R  0.0819
37. GGGCGAUUCCUGUCUAAGATT against PUM1  0.109
38. GAACGAGCUGGAUCCAUUATT against ARSF  0.111
39. CAGGUAUUCUGGUCAAUAUTT against ATL3  0.201
40. CGAAGUUCAUAGACGAGAUTT against PPP1R2  0.208
41. GGGACUCAGUACUUCCAUATT against SLC39A8  0.265
42. GAAUAAAAACGACCUCUUUTT against LZTR1  0.293
43. GACACCUUCUUAGACGAUATT against AMPD1  0.378
44. CCAACGAACUCCUUACUUATT against SCP2  0.413
45. AUAUAACUGCUGAUCUAGATT against SPCS3  0.417
46. CUCUCUUCGUAGAUCAAGATT against SFRS7  0.44
47. CCCUUACUACAACUACAAATT against ZBTB38  0.448
48. CGGGUGCACUACUACAUCUTT against GBGT1  0.48
49. GGCCCAUAUUCAUCUGCUATT against STYX  0.694
50. GGAGGUCUCCUACAUCAAATT against ZAN  0.736
51. GAAUCAAGACAAACCCGAATT against TTN  0.872
52. CGGCCUAACUUUCAAGACATT against SDK2  0.908

For GCAUAGCCCUCAACAAGAATT against IRF6, the median seed-adjusted z-score was -1.79 (active).
In the case of ACCAUAGCCUCUCACCCUATT against RASA4, the median seed-adjusted z-score is reported as -1.11 (active).
For AGAGGUCUUCGACAAUAAATT against CD9, the median seed-adjusted z-score was -1.02 (active).
For CGAUGGAGAUCAACGUGAATT against UBE2E2, the median seed-adjusted z-score was -1.77 (active).
In the case of AGCACGAGCUAGUCCCUGATT against POLR2E, the median seed-adjusted z-score is reported as -1.25 (active).
For CUAUGUCAGUGGUCCUGAATT against RETSAT, the median seed-adjusted z-score was -1.7 (active).
For CAAUGAAGACUGAUGUAUUTT against SLC9A2, the median seed-adjusted z-score was -1.02 (active).
In the case of CGAUUACGCUUCAGAGAUATT against PTP4A2, the median seed-adjusted z-score is reported as -1.45 (active).
In the case of GGACAUCCUGUCAUAGAAATT against UTP3, the median seed-adjusted z-score is reported as -1.08 (active).
In the case of GCAAUAGUCAGGAGCGAUATT against PPP1R10, the median seed-adjusted z-score is reported as 1.41 (active).
In the case of CCUUACCUGUAAACAGAGATT against ESR2, the median seed-adjusted z-score is reported as -1.1 (active).
For AGAAAUUGGUGUUCAGAAUTT against GTF2F2, the median seed-adjusted z-score was -1.14 (active).
For CUGCAGUUCUUAAUACGAATT against PSMD1, the median seed-adjusted z-score was -1.61 (active).
For AGCCCUUGACCUUAUCUAATT against CSTB, the median seed-adjusted z-score was 1.08 (active).
For GAUAAAAGGAUGGAUGAAATT against PRPF6, the median seed-adjusted z-score was -1.06 (active).
In the case of CAAUCACUCAGGAACAAAUTT against CHMP6, the median seed-adjusted z-score is reported as -1.81 (active).
For UGGUGAAAAUUACAUCUGATT against CIP29, the median seed-adjusted z-score was -1.18 (active).
In the case of GACAAUGGGUUAUUCAGGATT against FNTA, the median seed-adjusted z-score is reported as 1.04 (active).
